GPR151 ag: human GPR151 activation; Q8TDV0; PathHunter beta-arrestin GPR151 cells, luminescence; activation, % at 11.2 µM; 650,000 tested, 1% active; AID 1508602; in the data active means activation above about 4.9%;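 further: 0% = median of compound wells and 100% = cells with positive control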
MITF inh: inhibitors of human MITF; O75030; inhibition, % at 2.6 µM; AID 1259374; AlphaScreen MITF homodimerization, bead proximity signal; 650,000 tested, 0.91% active; in the data active means inhibition above about 50%;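 further: 0% = vehicle wells with protein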
FBW7 activator: activators of human E3 ligase FBW7; 650,000 tested, 0.13% active; normalized activity (activation), % at 26.1 µM; Q969H0; AlphaScreen FBW7–phospho-cyclin E peptide binding, activator screen; in the data active means normalized activity above about 1.9%;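 further: purified mutant Fbw7 with reduced substrate affinity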
TEAD-YAP inh: TEAD-YAP interaction inhibition. HEK-TIYL cells, TEAD-Gal4/YAP UAS-luciferase luminescence. inhibition, % at 9.12 µM. 640,000 tested, 1.4% active. AID 1259422; in the data active means inhibition above about 32%;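 further: 0% = median of test compound wells and 100% = reference inhibitor wells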
The depositor's hits bear a star. The list is not random: actives were taken first. Their share in the collection is about 3.4%.

How did CCOC(=O)c1ccc2c(c1)sc1nc(-c3ccccc3)cn12 do in these assays?
GPR151 ag: -6.2; MITF inh: 4.3; FBW7 activator: -0.1; TEAD-YAP inh: 53.7*

How did CNC(=O)C(=O)c1c(C)n(C)c2ccccc12 do in these assays?
GPR151 ag: -0.2; MITF inh: -1.1; FBW7 activator: 0.0; TEAD-YAP inh: 6.3

What do the screens show for `Cc1c(CN2CCC3(CC2)NC(=O)c2ccccc2O3)cnn1C`?
GPR151 ag: 1.5; MITF inh: -6.7; FBW7 activator: 0.0; TEAD-YAP inh: -0.1

How did CCOC(=O)c1cnc(N2CCOCC2)[nH]c1=O do in these assays?
GPR151 ag: -0.9; MITF inh: 5.1; FBW7 activator: 0.0; TEAD-YAP inh: -5.5

How did Cc1ccc(Cl)cc1NC(=O)CC(NCCCN)C(=O)O (stereo not given) do in these assays?
GPR151 ag: 1.5; MITF inh: 1.9; FBW7 activator: -0.1; TEAD-YAP inh: -2.8

How did Cc1cccc(NC(=O)c2c(NC(=O)C(C)C)sc3c2CCCC3)c1 do in these assays?
GPR151 ag: 1.3; MITF inh: 3.9; FBW7 activator: 0.0; TEAD-YAP inh: 3.3

How did OC[C@@H]1CCCN1c1ccnc2c(-c3ccccc3F)cnn12 do in these assays?
GPR151 ag: -3.2; MITF inh: -13.5; FBW7 activator: -0.2; TEAD-YAP inh: 90.3*

Results for Cc1cc(-c2cccc3[nH]c(C(F)(F)F)nc23)nn1C(=O)c1ccncc1 ?
GPR151 ag: -0.9; MITF inh: 1.5; FBW7 activator: -0.2; TEAD-YAP inh: 34.2*

What do the screens show for `COc1ccc(C)cc1NS(=O)(=O)c1ccc(C)cc1`?
GPR151 ag: -0.5; MITF inh: -13.4; FBW7 activator: -0.1; TEAD-YAP inh: 7.1

What do the screens show for `FC(F)(F)c1cccc(CN2CCSCC2)c1`?
GPR151 ag: 0.6; MITF inh: 17.9; FBW7 activator: -0.2; TEAD-YAP inh: 2.8

How did COc1cccc2oc(-c3ccccc3)cc(=O)c12 do in these assays?
GPR151 ag: -10.9; MITF inh: 11.6; FBW7 activator: 0.1; TEAD-YAP inh: 60.1*

Results for CC(=O)c1ccc(F)c(-c2cc(C)cc3c2OC(CNC(=O)c2cnsn2)C3)c1 (stereo not given) ?
GPR151 ag: 0.2; MITF inh: 0.3; FBW7 activator: 0.1; TEAD-YAP inh: 6.4

What do the screens show for `CC1CC(C)CN(Cc2cc(=O)oc3cc4c(cc23)CCC4)C1` (stereo not given)?
GPR151 ag: 0.1; MITF inh: 10.8; FBW7 activator: 0.0; TEAD-YAP inh: 2.4

How did CC(=O)N1CCSc2cc(S(=O)(=O)N3CCC(Cc4ccccc4)CC3)ccc21 do in these assays?
GPR151 ag: 0.8; MITF inh: 12.5; FBW7 activator: 0.8; TEAD-YAP inh: 54.5*

What do the screens show for `Cn1c(=O)n(CC(=O)N2CCCC2)c2cccnc21`?
GPR151 ag: 2.0; MITF inh: -5.4; FBW7 activator: -0.1; TEAD-YAP inh: 6.9

Results for Cc1ccc(S(=O)(=O)NC2(C(F)(F)F)NC(=O)N(c3ccc(Cl)cc3)C2=O)cc1 (stereo not given) ?
GPR151 ag: -0.2; MITF inh: -1.1; FBW7 activator: 0.0; TEAD-YAP inh: -5.2

Results for COc1ccc(C2NC(=O)c3[nH]nc(-c4ccc(C)cc4)c32)c(OC)c1 (stereo not given) ?
GPR151 ag: 0.3; MITF inh: 12.4; FBW7 activator: 0.1; TEAD-YAP inh: 44.3*

Results for CCN(CC)CCOC(=O)c1ccc(NC(=O)c2cc(Cl)ccc2OC)cc1Cl ?
GPR151 ag: 0.9; MITF inh: 1.7; FBW7 activator: 0.0; TEAD-YAP inh: -2.6

Results for COc1ccc(-c2nc(Nc3ccc(NC(C)=O)cc3)c3ncn(-c4ccsc4)c3n2)cn1 ?
GPR151 ag: 2.9; MITF inh: 8.7; FBW7 activator: 0.1; TEAD-YAP inh: 50.8*

How did CCOc1ccc2nc(NN)sc2c1 do in these assays?
GPR151 ag: -2.5; MITF inh: 9.8; FBW7 activator: 0.2; TEAD-YAP inh: 0.4

How did O=C(Nc1ccc2c(c1)CCCN2C(=O)c1cccs1)NC(c1ccccc1)c1ccccc1 do in these assays?
GPR151 ag: 0.5; MITF inh: -0.9; FBW7 activator: -0.2; TEAD-YAP inh: 45.1*

What do the screens show for `CCN1/C(=C/c2ccc3ccc(C)cc3[n+]2CC)Sc2cc(C)c(C)cc21`?
GPR151 ag: 1.6; MITF inh: 23.8; FBW7 activator: -0.6; TEAD-YAP inh: 89.3*

What do the screens show for `N#C/C(=C\c1ccc(O)c(O)c1)C(=O)c1ccc(O)c(O)c1`?
GPR151 ag: -0.4; MITF inh: 85.6*; FBW7 activator: -0.3; TEAD-YAP inh: 5.3

How did Oc1ccc(CCNc2cc(Nc3cnccn3)ncn2)cc1 do in these assays?
GPR151 ag: 3.3; MITF inh: -11.0; FBW7 activator: -0.1; TEAD-YAP inh: 45.5*
